# Data reported in PMC4336329 (PLoS ONE, 2015).
# Hit rate of the full screen: of about 310,000 compounds, about 14,000 (4.5%) showed an effect of 50% or more. Effects have a minus sign here. The list comes from a sample in which strong results are over-represented; it also holds similar structures and randomly drawn compounds.
# Target: human ether-à-go-go-related gene (hERG) potassium channel (human, UniProt Q12809)
# Test: primary screen, population patch clamp on CHO cells stably expressing hERG; higher = less effect of the substance
# 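Note: peak tail current of the secondary pulse compared with the same well before compound.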
# Sequence of human ether-à-go-go-related gene (hERG) potassium channel (Q12809 whole entry, looked up): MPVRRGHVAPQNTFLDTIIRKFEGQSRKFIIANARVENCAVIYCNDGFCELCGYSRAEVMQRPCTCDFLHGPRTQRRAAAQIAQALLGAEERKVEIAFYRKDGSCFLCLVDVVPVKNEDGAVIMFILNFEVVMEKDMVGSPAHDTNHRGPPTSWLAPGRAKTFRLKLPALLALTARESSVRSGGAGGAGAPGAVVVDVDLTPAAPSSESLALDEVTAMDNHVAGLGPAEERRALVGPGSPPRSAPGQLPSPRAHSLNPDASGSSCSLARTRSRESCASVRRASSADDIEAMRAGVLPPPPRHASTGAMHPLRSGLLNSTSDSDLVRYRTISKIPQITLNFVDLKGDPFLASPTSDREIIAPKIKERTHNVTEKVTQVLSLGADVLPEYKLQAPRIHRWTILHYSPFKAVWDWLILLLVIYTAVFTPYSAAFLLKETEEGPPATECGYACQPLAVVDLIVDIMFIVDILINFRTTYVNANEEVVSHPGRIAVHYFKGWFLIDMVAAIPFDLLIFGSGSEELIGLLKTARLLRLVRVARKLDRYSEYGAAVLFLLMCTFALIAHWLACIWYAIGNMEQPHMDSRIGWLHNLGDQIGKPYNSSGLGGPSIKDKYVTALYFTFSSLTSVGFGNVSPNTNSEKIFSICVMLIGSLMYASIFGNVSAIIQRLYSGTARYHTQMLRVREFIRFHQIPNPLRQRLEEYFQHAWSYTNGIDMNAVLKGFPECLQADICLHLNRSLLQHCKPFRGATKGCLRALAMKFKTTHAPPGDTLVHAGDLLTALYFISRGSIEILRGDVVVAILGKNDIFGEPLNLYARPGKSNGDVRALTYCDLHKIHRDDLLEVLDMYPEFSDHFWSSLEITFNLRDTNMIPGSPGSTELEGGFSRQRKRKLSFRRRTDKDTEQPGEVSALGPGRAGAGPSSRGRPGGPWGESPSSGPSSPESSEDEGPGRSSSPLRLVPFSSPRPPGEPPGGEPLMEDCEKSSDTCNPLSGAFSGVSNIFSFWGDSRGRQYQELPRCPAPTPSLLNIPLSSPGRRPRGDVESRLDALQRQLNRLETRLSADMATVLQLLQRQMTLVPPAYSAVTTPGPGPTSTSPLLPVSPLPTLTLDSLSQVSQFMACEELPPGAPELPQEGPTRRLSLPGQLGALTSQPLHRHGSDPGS
row,SMILES,"hERG current change (%, negative = inhibition) at 10uM [%]"
1,O=C(C1CCCCC1)N1CCCc2ccccc21,-5.03
2,CCN(CC)CCN1C(=O)C2C3c4ccccc4C(c4ccccc43)C2C1=O (centres unmarked),-2.51
3,N#Cc1ccc(CSc2nnc3ccccn23)cc1,-0.562
4,CN1CCN(C(=O)c2ccccc2-c2nc(-c3ccccc3)no2)CC1,-25.5
5,Cc1ccc2c(c1)N(CC(=O)N1CCCCC1)C(=O)C(C)O2 (centres unmarked),11.9
6,CCCn1c2ccc(F)cc2c2nnc(NN)nc21,-1.94
7,O=C(NCCc1ccccc1)C1CCN(C(=O)c2ccc([N+](=O)[O-])cc2)CC1,-63.2
8,O=C(C1CCCC1)N1CCN=C1SCc1cccc([N+](=O)[O-])c1,-19.3
9,CO/N=C(\N)c1nonc1N,0.407
10,COc1ccc(N2CC(C(=O)Nc3ccccc3C(=O)NC3CC3)CC2=O)cc1 (centres unmarked),-38.8
11,CCc1ccc(S(=O)(=O)NCCc2cn3ccccc3n2)s1,-29.5
12,C=CCn1c(SCC(=O)Nc2ccc3c(c2)OCCO3)nnc1-c1ccccn1,-28.3
13,CC(=O)c1cccc(CN2CCC(n3nccc3NC(=O)CCCc3ccccc3)CC2)c1,-37.8
14,O=C(NC1CCCCC1)N1CCC(n2c(=O)[nH]c3ccccc32)CC1,2.34
15,CCn1nc(C(=O)N2CCN(Cc3ccc4c(c3)OCO4)CC2)c2ccccc2c1=O,-52.1
16,CCOC(=O)c1cn2nc(Oc3ccc(C)cc3)ccc2n1,1.97
17,COc1cc(C(c2c(C)[nH][nH]c2=O)c2c(C)[nH][nH]c2=O)ccc1OC(=O)c1cccc([N+](=O)[O-])c1,10.4
18,CC(C)(C)c1ccc(OCCNC(=S)NC(=O)c2cccnc2)cc1,-16.3
19,O=c1c2sccc2nc(SCc2cc(=O)n3ccccc3n2)n1Cc1ccccn1,-22.3

row,SMILES,"hERG current change (%, negative = inhibition) at 10uM [%]"
1,CC(C)CCn1c(SCC(=O)Nc2ccccc2C(F)(F)F)nc2nccnc2c1=O,-21.6
2,CN1CCN(S(=O)(=O)c2ccc3c(c2)C(C)(C)C(=O)N3C)CC1,14.3
3,CC(=O)N=c1scc(-c2ccccc2)n1-c1cccc(O)c1,7.32
4,Cc1ccccc1OCC(=O)OCC(=O)NCc1cccs1,1.72
5,CCNC(=O)CC1C(=O)N(c2ccc(C)cc2)C(=O)N1CCC(C)C (centres unmarked),-2.19
6,COc1ccc(C(=O)c2cc([N+](=O)[O-])ccc2N2CCN(C)CC2)cc1,-58.2
7,O=C(Nc1ccc(S(=O)(=O)Nc2nccs2)cc1)c1cc(-c2ccncc2)nc2ccccc12,10.1
8,CN1CCN(CCOCCOc2c(Cl)cc(Cl)cc2Cl)CC1.O=C(O)C(=O)O,-26.9
9,Cc1cccn2cc(-c3ccc(F)cc3)nc12,-14.1
10,O=C(Nc1ccnn1C1CCN(Cc2cccc(OCCO)c2)CC1)C1CC1,0.219
11,O=C(CC1OC(=O)c2ccccc21)Nc1cc(S(=O)(=O)N2CCOCC2)ccc1OCC(F)(F)F (centres unmarked),-52.2
12,COC(=O)c1cc(-c2ccc(OC)c(OC)c2)c2c(=O)[nH]c(=O)n(C)c2n1,21.3
13,O=C(Cn1cnc2ccccc21)OCC(=O)N1CCCc2ccccc21,8.8
14,O=C(C1CCN(c2ncnc3c2nc2n3CCCCC2)CC1)N1CCN(c2ccc(F)cc2)CC1,-51.5
15,Cc1cccc2cc3c(NC(=O)CC(C)C)nn(C)c3nc12,10.2
16,COc1ccc(Cl)cc1N1Cc2ccccc2C1,-3.46
17,N#Cc1cnn2c(-c3ccccc3)ccnc12,2.49
18,CCc1noc(C)c1C(=O)Nc1nc(-c2ccc(OC)cc2)cs1,-6.43
19,OC(CSc1ccc(F)cc1)CN1CCN(c2ccccc2)CC1 (centres unmarked),-41.7

row,SMILES,"hERG current change (%, negative = inhibition) at 10uM [%]"
1,COc1cccc(C(=O)Nc2cc(=O)n(C)c(=O)n2C)c1OC,13.1
2,COc1ccc(C(=O)NNC(=O)COc2ccc(Cl)cc2C)cc1S(=O)(=O)N1CCOCC1,-77.1
3,Cc1ccc(CN(C)C(=O)c2ccccc2Sc2ccccc2C#N)cc1,23.4
4,CC1(CCc2ccc3c(c2)OCO3)NC(=O)c2ccccc2N1 (centres unmarked),-7.78
5,CC(C)N(C)C(=O)c1ccc(OC2CCN(CCc3ccccc3)CC2)cc1,-40.8
6,CCN(CC)CCCNC(=O)c1c(O)c2cc(F)cc3c2n(c1=O)C(C)CC3.Cl (centres unmarked),-50.5
7,O=C(Cc1cccc2ccccc12)NC(NC(=S)Nc1ccccc1Cl)C(Cl)(Cl)Cl (centres unmarked),11.7
8,COc1cccc(C(=O)/C=C/Nc2ccc(S(=O)(=O)Nc3nc(C)cc(C)n3)cc2)c1,-1.4
9,CC(C)(C)C1CCC(OC(=O)C[N+]2(C)CCCCC2)CC1.[I-] (centres unmarked),23.1
10,CC1(C)CC(=O)C=C(C(=O)NC2CCCc3c2cnn3-c2cc(F)cc(F)c2)O1 (centres unmarked),-2.03
11,CCc1ccc(-c2cc(C)no2)cc1S(=O)(=O)NCCCN1CCN(c2ccccc2)CC1,1.91
12,O=[N+]([O-])c1cccc(-c2ccc(C(=S)N3CCN(c4ccc(F)cc4)CC3)o2)c1,2.61
13,COc1ccc(NC(=O)CN2CCN(CC(=O)Nc3ccccc3F)CC2)c(OC)c1,-63.5
14,CCOC(=O)N1CCN(C(=O)c2ccc(Cl)c(NC(=O)c3cccs3)c2)CC1,-54.7
15,Cc1ccc(NC(=O)c2cc(CC(C)C)nc3ccccc23)cc1,11
16,COc1ccc(Cl)cc1C(=O)NCC(c1ccco1)N1CCCC1 (centres unmarked),-44.5
17,CC(=O)OCCCN1C(=O)c2cccc3cc(Br)cc(c23)C1=O,4.74
18,NC(=O)Nc1cc(Cl)ccc1Cl,2.21
